Sampled rows, rich in hits. Any-hit rate of the full collection: about 3.7%.
RE007 growth inh: less growth of the S. pombe RE007 Vpr strain; S. pombe RE007 Vpr strain, BacTiter-Glo ATP luminescence, 24 h; Potency, µM (highest dose often 92.2 µM), without a hit: at the highest dose activity change, negative = less growth, most hits filed as inhibitors; hit rate 0.21% among 360,000; AID 651644; active = well fitted falling curve with a large enough effect; inconclusive = small, poorly fitted or top-dose-only effect; inactive = no such curve, though single readings can be large or run the other way; also: nearly all actives have a fitted effect of over 50% in size
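Fission yeast RE007 carrying one integrated HIV-1 vpr copy, seeded at OD 0.01 in PMG+AL medium with 23 nL pinned compound. Grown 24 h at 30 degrees; viability read by BacTiter-Glo luminescence after 5 min.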
FMDV inh: foot and mouth disease virus antiviral activity | FMDV antiviral cell-based qHTS | Potency, µM (titrated, usually from 57.9 µM), for inactives: at the highest dose activity change, negative = inhibition, most hits filed as inhibitors | hit rate 1.2% among 410,000 | AID 1159524; calls by dose curve; tested in HEK293T cells; also: read-out not given here; nearly all actives have a fitted effect of over 45% in size
Tb PYK inh: blocks Trypanosoma brucei pyruvate kinase. TbPYK enzyme, Kinase-Glo Plus ATP luminescence, 45 min. Potency, µM (titrated, usually from 76.8 µM), for the others: top-dose activity, negative = inhibition, hits mostly inhibitors. hit rate 0.12% among 410,000. AID 624173; also: nearly all actives have a fitted effect of over 50% in size
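Readout: single end-point luminescence (Kinase-Glo Plus, 10 min). Reaction conditions were TbPYK/substrate plus 130 uM ADP, 45 min at RT, pH 7.2 TEA buffer. No-enzyme wells served as controls, and data were normalized before concentration-response fitting.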
Sm TGR inh: inhibitors of Schistosoma mansoni thioredoxin glutathione reductase; Potency, µM (series often up to 114 µM), inactives show at the highest dose activity change, negative = inhibition, hits mostly inhibitors; Q962Y6; hit rate 3% among 360,000; purified TGR, DTNB reduction, TNB absorbance 405 nm; also: nearly all actives have a fitted effect of over 60% in size
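Kinetic colorimetric format: TGR-catalysed, NADPH-driven DTNB reduction monitored via TNB absorbance. Enzyme dispensed at 20 nM; compound exposure 15 min at room temperature before reaction start.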
An asterisk follows results filed as active; ? = inconclusive; nt = not tested or not shown; [ ] = dose if it differs, or a comment. Unless noted, calls follow the shape of the dose curve; as a rule, active = well fitted curve in the direction sought with a large enough effect; inconclusive = small, poorly fitted or top-dose-only effect, or another doubt; inactive = no such curve, though single readings can be large; an effect the other way counts as inactive or inconclusive. % is scaled to controls: 0 for no effect and ±100 for the full control effect; potency is read from the fitted curve at half-maximal effect.

SMILES	RE007 growth inh	FMDV inh	Tb PYK inh	Sm TGR inh
CN(C)c1ccc(C(c2nnnn2C(C)(C)C)N2CCc3ccccc3C2)cc1 (configuration not stated)	nt	nt	nt	11µM*
CCC(Oc1ccc(F)cc1)C(=O)Nc1nc2c(s1)CCCC2 (configuration not stated)	nt	-13%	-1%	7%
CCOC(=O)[C@]12CCC=C1N(Cc1cccc3ccccc13)C(=O)[C@H](CC(=O)NCc1ccc(OC)c(OC)c1)C2	-9%	35µM*	-2%	nt
CCN(Cc1ccc(OC)c(F)c1)C(=O)C1CCCO1 (configuration not stated)	14%	3%	0%	3%
NC(=O)C1CCN(S(=O)(=O)c2cc3c(cc2Cl)NC(=O)CO3)CC1	nt	5%	-8%[15.4 µM]	15%
N#Cc1cc(-c2ccccc2)[nH]c1-c1nccc2ccccc12	nt	28µM*	-2%	19%
CCc1ccccc1NC(=O)CNC(=O)c1n[nH]c(=O)c2ccccc12	-7%	25µM*	-2%	-5%
CCOc1ccccc1NC(=O)CC(c1ccc(F)cc1)N1Cc2ccccc2C1=O (configuration not stated)	nt	-10%	-2%	4%
CCOC(=O)c1c(NC(=O)/C=C/C(=O)O)sc(C)c1-c1ccc(F)cc1	0%	32µM*	1%	0%
N[C@H](C(=O)O)[C@@H]1CC(Cl)=NO1	nt	-17%	nt	nt
COc1ccc(-c2csc3ncnc(N4CCN(Cc5ccccc5)CC4)c23)cc1	1%	22µM*	-2%	-3%
CC(=O)c1ccc(N2CCN(S(=O)(=O)c3ccc4c5c3CC(=O)N5CC(C)S4)CC2)cc1 (configuration not stated)	1%	14µM*	2%	?
O=C1N(c2ccccc2)C[C@@H]2C[C@@H](c3cccs3)N3CCC[C@@]123	13%	-2%	-4%	16µM*
Cc1ccc2nc(-c3ccc(Cl)cc3)cc(C(=O)OCC(=O)c3ccccc3)c2c1	nt	-25%	-8%	0%
O=C(CC(=O)c1ccccc1)Nc1ccc(Cl)cc1	-21%	31%	13%	32µM*
CCN1C(=O)c2ccccc2S(=O)c2ccc(C(=O)N3CCN(c4cccc(C)c4)C(C)C3)cc21 (configuration not stated)	nt	?	6%	23%
CC[C@@]1(c2cccc(C)c2)C(=O)N(C(=O)OC)N1C(=O)OC	9%	-21%	-13%	1.6µM*
Cc1ccc2cc(CN(CCCN3CCOCC3)C(c3nnnn3Cc3ccco3)C(C)C)c(=O)[nH]c2c1C (configuration not stated)	4%	-18%	-13%	nt
O=C1OC(/C(=C\Nc2ccc(F)cc2F)[N+](=O)[O-])c2ccccc21 (configuration not stated)	-6%	-21%	-5%	11µM*
CC(=O)c1cccc(N=c2scc(-c3ccc(S(=O)(=O)N4CCOCC4)cc3)n2CCO)c1	-5%	20µM*	-16%	5%
O=C(O)c1cccc(Cn2c(Cl)c(/C=N/NC(=O)c3ccccc3)sc2=O)c1	-11%	-12%	-13%	56µM*
COC(=O)c1sc2cccc(F)c2c1S(=O)(=O)NCc1ccc(Cl)cc1	nt	52%	-9%	9%
CC(=O)Oc1cc2c(c(C)c1OC(C)=O)CC=C1[C@]3(C)CC[C@]4(C)CC[C@@](C)(C(=O)O)CC4[C@]3(C)CC[C@]12C (some centres not stated)	nt	35µM*	nt	nt
C/C(=N/NS(=O)(=O)c1ccccc1)c1c[nH]c2ccccc12	-2%	-2%	-10%	?
CC(C)CNC(=S)NC(=O)c1ccc(F)cc1	-29%	39%	-8%	32µM*
SMILES	RE007 growth inh	FMDV inh	Tb PYK inh	Sm TGR inh
Cc1cc(C(F)F)n2nc(C(=O)Nc3ccc(F)c(Cl)c3)nc2n1	nt	-2%	3%	-1%
CCOc1ccc(OCC(=O)Nc2nccs2)cc1	?	8.9µM*	22µM*	nt
Cc1[nH]c2ccccc2c1/C=N/NC(=O)c1ccccc1	nt	26%	0%	-2%
O=C(NCCc1ccccn1)c1cnn(-c2ncc3c(n2)-c2ccccc2CC3)c1C1CC1	nt	-27%	nt	nt
Cc1ccc(Cl)c2c1N[C@@H](c1ccc(C(=O)O)cc1)[C@H]1CC=C[C@@H]21	nt	-20%	?	-21%
COCCCn1c(SCC(=O)Nc2ccc(F)cc2)nc2c(sc3ccccc32)c1=O	nt	3%	2%	4%
CCOC(=O)c1ccc(Nc2c(-c3ccc(O)c(OC)c3)nc3nc[nH]n23)cc1	nt	0%	-15%	32µM*
Cc1oc(-c2ccccc2Cl)nc1CS(=O)CC(=O)N1CCN(c2cccc(C(F)(F)F)c2)CC1 (configuration not stated)	nt	-28%	-13%	-26%
COc1ccccc1C(=O)NC(=S)Nc1cccnc1Cl	-24%	-28%	4%	-1%
CCN1CCN(c2ncnc3c2sc(=S)n3-c2ccccc2)CC1	-1%	-23%	5%	2%
CN1C(=CC=C2C=C(I)C(=O)C(I)=C2)C(C)(C)c2ccccc21	-20%	22µM*	?	-8%
CC1=C(n2nnc3ccccc32)C(c2ccccc2)C(C#N)=C(N)O1 (configuration not stated)	-1%	0%	-15%	35µM*
CCN(CC)c1ccc(NC(=O)c2sc3nc(-c4ccccc4)cn3c2C)cc1	nt	-26%	-5%	-9%
COc1cc(OC)cc(-c2cc3ccc(OC)cc3cn2)c1	40µM*	-5%	?	6%
COc1ccc(C(=O)N2CCC3(CC2)CN(c2ccccn2)C3)cc1	nt	?	2%	nt
O=C(COc1ccccc1Cl)Nc1ccc(N2CCCC2)cc1	16%	-13%	-4%	-25%
Cc1nn2c(N3CCCC3)c3c(nc2c1-c1ccccc1)CCC3	-6%	-13%	-2%	11µM*
COc1ccc(C2=NN(c3nc(-c4ccccc4)c(CC(=O)O)s3)C(c3ccco3)C2)cc1 (configuration not stated)	-5%	-1%	-17%	20µM*
Cc1ccc(F)cc1CNC(=O)c1sc2ncnc(NCC3CCCO3)c2c1C (configuration not stated)	nt	-19%	nt	nt
OC(CN1CCN(Cc2ccc3c(c2)OCO3)CC1)c1c[nH]c2ccccc12 (configuration not stated)	-21%	0%	2%	-17%
